# Records with an inconclusive call do not appear. Where a call stands in place of a potency, no number is given. Values without a mark were called inactive. Active and inactive are the calls of the source. Unless noted, the call rests on the fitted dose curve; in most records, active means well fitted curve in the direction sought with a large enough effect; inconclusive means small, poorly fitted or top-dose-only effect, or another doubt; inactive means no such curve, though single readings can be large; an effect the other way counts as inactive or inconclusive.
# How the values were obtained:
# [1] = biological target: Calcium and integrin-binding protein 1 (Homo sapiens) (UniProt Q99828); test: Primary qHTS for Identification of Calcium Integrin Binding Protein 1 (CIB1) Competitor (AID 1508620);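 further: GST tagged CIB1 binding a fluorescein labelled alphaIIb integrin peptide tracer; top concentration of the series differs between compounds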
# Sequence of Calcium and integrin-binding protein 1 (Homo sapiens) (Q99828 whole entry, looked up): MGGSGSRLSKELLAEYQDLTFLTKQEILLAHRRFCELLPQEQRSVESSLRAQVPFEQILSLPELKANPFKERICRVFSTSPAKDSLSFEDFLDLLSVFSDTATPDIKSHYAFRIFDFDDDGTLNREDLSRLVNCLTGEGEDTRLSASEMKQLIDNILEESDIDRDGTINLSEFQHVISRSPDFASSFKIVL
# Procedure, shortened: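 CIB1-GST (1 uM final) and compound incubated 15 min at room temperature before adding FITC-alphaIIb peptide tracer (100 nM final). Competition for binding read by fluorescence polarization (ex 480, em 540) after another 15 min at room temperature.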
# [2] = Primary qHTS for inhibitors of nuclear receptor binding SET domain protein 2 (NSD2) in an isogenic RCH-ACV NSD2 p.E1099K mutant (9B) (AID 1645876); further: nearly all actives have a fitted effect of over 70% in size
# [3] = Primary qHTS for inhibitors of nuclear receptor binding SET domain protein 2 (NSD2) in an RCH-ACV wild type WT cells (2C) (AID 1645877); further: nearly all actives have a fitted effect of over 70% in size; further: potency means the concentration at half of the fitted maximal effect
# [4] = biological target: Rap guanine nucleotide exchange factor 3 (Homo sapiens) (UniProt O95398); test: Confirmatory qHTS for antagonist of cAMP-regulated guanine nucleotide exchange factor 3 (EPAC1) (AID 1645880); conditions: EPAC1 Rap1B-BODIPY-GDP exchange, fluorescence; further: potency means the concentration at half of the fitted maximal effect; nearly all actives have a fitted effect of over 55% in size
# Sequence of Rap guanine nucleotide exchange factor 3 (Homo sapiens) (O95398 whole entry, looked up): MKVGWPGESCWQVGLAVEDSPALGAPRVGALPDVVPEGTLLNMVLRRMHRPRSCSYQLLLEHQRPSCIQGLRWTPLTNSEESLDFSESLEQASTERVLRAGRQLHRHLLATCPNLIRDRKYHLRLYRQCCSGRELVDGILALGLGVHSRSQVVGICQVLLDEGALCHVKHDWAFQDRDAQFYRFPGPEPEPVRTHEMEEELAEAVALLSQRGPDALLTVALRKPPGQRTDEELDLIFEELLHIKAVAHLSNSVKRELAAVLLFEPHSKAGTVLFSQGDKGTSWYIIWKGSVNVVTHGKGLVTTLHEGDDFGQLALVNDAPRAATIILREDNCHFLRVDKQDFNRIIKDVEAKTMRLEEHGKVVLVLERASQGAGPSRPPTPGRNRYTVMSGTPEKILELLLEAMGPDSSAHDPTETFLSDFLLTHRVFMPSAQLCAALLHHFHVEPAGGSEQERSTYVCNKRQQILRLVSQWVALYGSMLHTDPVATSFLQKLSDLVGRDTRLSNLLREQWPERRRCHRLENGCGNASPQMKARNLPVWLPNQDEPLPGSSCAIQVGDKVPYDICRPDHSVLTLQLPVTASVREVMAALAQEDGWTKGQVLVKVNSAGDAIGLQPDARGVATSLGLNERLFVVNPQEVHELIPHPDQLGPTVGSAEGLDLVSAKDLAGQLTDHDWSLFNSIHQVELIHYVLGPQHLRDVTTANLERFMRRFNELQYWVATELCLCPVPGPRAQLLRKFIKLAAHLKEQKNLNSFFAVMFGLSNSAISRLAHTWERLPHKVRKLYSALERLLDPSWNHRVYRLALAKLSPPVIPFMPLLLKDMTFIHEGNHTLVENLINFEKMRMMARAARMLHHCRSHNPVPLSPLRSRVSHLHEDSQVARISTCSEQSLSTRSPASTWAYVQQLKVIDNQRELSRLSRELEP
# Description: Assay Provider (PI): Xiaodong Cheng Ph.D. The University of Texas Medical Branch, […], TX MLPCN Grant: NS066510 In multi-cellular eukaryotic organisms, the effects of cAMP are transduced by two ubiquitously-expressed intracellular cAMP receptors, the classic protein kinase A/cAMP-dependent protein kinase (PKA/cAPK) and the more recently discovered exchange protein directly activated by cAMP/cAMP-regulated guanine nucleotide exchange factor (EPAC/cAMP-GEF). Both PKA and EPAC are ubiquitously expressed in all tissues, and an increase in intracellular cAMP levels will lead to the activation of both PKA and EPAC. Therefore, careful dissections of the individual role and relative contribution of EPAC and PKA within the overall cAMP signaling in various model systems are critical for further elucidating the mechanism of cAMP signaling. To date no EPAC-specific antagonists and agonist, as well as isoform-specific agonists have been reported, and developing EPAC-specific pharmacological probes to determine the physiological functions that EPAC play in the overall cAMP-mediated signaling remains a major challenge within the research field. […] This qHTS will be used to screen the Molecular Libraries Small Molecule Repository (MLSMR) as a concentration-titration series using the NCGC unique quantitative screening (qHTS) platform to find activators for EPAC1. […] Activators are identified by monitoring the change in fluorescence signal as the exchanged free BODIPY-GDP has a reduced fluorescence compared to Rap1-bound BODIPY-GDP. […]
# Briefly, three uL of reagents (100 nM EPAC1, 250 nM RAP1B-BODIPY-GDP, 50 uM GDP) were dispensed into a 1536-well Greiner black solid-bottom medium binding assay plate. […] The assay plates were read at 5 minute intervals for 30 minutes in the ViewLux plate reader using 480nm excitation and 540nm emission filters. […]
# [5] = biological target: Cytochrome P450 2D6 (Homo sapiens) (UniProt P10635); test: Cytochrome P450 family 2 subfamily D member 6 (CYP2D6) small molecule antagonists: luciferase biochemical (cell-free) qHTS assay (AID 1645840; active means well fitted curve in the direction sought with a large enough effect in the repeat runs; an effect the other way counts as inactive or inconclusive; further: series mostly up to about 57 µM; nearly all actives have a fitted effect of over 55% in size)
# Sequence of Cytochrome P450 2D6 (Homo sapiens) (P10635 whole entry, looked up): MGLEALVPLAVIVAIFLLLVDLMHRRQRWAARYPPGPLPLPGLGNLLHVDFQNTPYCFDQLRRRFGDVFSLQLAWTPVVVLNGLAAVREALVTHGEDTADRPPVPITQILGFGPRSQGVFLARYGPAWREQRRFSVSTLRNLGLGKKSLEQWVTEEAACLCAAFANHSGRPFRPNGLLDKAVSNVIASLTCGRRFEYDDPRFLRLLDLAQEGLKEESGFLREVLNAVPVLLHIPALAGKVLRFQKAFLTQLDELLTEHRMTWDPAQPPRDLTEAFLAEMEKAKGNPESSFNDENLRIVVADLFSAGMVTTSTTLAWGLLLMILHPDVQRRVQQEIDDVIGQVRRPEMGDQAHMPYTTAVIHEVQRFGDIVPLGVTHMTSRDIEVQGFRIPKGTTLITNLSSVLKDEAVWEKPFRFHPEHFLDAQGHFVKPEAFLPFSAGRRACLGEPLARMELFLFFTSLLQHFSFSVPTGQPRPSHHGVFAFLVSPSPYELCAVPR
# Procedure, shortened: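 P450-Glo luminescent screen: recombinant CYP2D6 enzyme–proluciferin substrate mix preincubated with compound 10 min at room temperature, then NADPH regeneration added for 1 h at room temperature. Detection reagent added for 20 min; luciferin light read as relative luminescence units.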
# [6] = biological target: Cytochrome P450 2C9 (Homo sapiens) (UniProt P11712); test: Cytochrome P450 family 2 subfamily C member 9 (CYP2C9) small molecule antagonists: luciferase biochemical (cell-free) qHTS assay (AID 1645842; active means well fitted curve in the direction sought with a large enough effect in the repeat runs; an effect the other way counts as inactive or inconclusive; further: nearly all actives have a fitted effect of over 55% in size; further: potency means the concentration at half of the fitted maximal effect)
# Sequence of Cytochrome P450 2C9 (Homo sapiens) (P11712 whole entry, looked up): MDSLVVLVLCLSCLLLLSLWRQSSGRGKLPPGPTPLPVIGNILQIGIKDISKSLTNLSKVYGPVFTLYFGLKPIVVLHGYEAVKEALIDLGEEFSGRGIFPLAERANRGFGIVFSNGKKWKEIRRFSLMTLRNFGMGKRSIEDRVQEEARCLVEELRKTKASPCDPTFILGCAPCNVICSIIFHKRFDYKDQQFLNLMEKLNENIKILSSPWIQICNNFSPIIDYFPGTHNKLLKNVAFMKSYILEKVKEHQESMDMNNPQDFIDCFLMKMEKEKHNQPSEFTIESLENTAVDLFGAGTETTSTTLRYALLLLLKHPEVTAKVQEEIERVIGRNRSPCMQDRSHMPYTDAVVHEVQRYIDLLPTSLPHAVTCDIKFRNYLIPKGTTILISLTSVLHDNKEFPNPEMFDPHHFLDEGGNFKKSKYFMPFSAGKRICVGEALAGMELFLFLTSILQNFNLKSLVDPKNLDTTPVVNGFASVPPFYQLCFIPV
# Procedure, shortened: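 Luminescence, after 20 min with luciferin detection reagent, reflected CYP2C9 turnover during a 1 h NADPH-driven reaction at 37C. Enzyme-substrate mix contained 0.4% bovine serum albumin and was preincubated with compound 10 min at room temperature.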
smiles,measurement,setting,value
CC1(C)CCC2(C(=O)O)CCC3(C)C(=CCC4C5(C)CCC(O)C(C)(CO)C5C(O)CC43C)C2C1 (stereo not given),Potency,[1],inactive
same,Potency,[2],inactive
same,Potency,[3],inactive
Cc1ccc([C@@H]2CC=C(C(=O)O)[C@H](c3ccc(C(C)(C)C)cc3)N2S(=O)(=O)c2ccc(C)cc2)cc1,Potency,[1],inactive
same,Potency,[4],50.1 µM (active)
CC1=CC(=O)C(=C(C)C)CC2C(C)(O)CCC12O (stereo not given),Potency,[1],inactive
same,Potency,[2],inactive
same,Potency,[3],inactive
OC[C@H]1O[C@@H](Oc2cc(O)cc(-c3cc4ccc(O[C@@H]5O[C@H](CO)[C@@H](O)[C@H](O)[C@H]5O)cc4o3)c2)[C@H](O)[C@@H](O)[C@@H]1O,Potency,[1],inactive
same,Potency,[3],inactive
CCC(=O)OCC(=O)[C@@]1(OC(=O)CC)[C@@H](C)C[C@H]2[C@@H]3CCC4=CC(=O)C=C[C@]4(C)[C@@]3(F)[C@@H](O)C[C@@]21C,Potency,[1],inactive
same,Potency,[3],0.0073 µM (active)
COc1cncc(C#Cc2ccccn2)c1,Potency,[1],inactive
same,Potency,[2],inactive
same,Potency,[3],inactive
C=C(C(=O)OC)[C@]12O[C@@](C)(CC[C@@]3(O)/C(=C\C)C(=O)O[C@]3(C)C[C@@H]1OC(=O)C(CO)CN1CCCC1C(=O)O)CC2=O (stereo not given in full),Potency,[1],inactive
same,Potency,[3],6.82 µM (active)
CC1CCC23COC(=O)C2=CC(O)CC3C1(C)CCc1ccoc1 (stereo not given),Potency,[1],inactive
same,Potency,[2],inactive
same,Potency,[3],inactive
C=C1C[C@]23C[C@@]1(O)CC[C@H]2[C@@]12C=C[C@H](O)[C@@](C)(C(=O)O1)[C@H]2[C@@H]3C(=O)O,Potency,[1],inactive
same,Potency,[2],inactive
same,Potency,[3],inactive
On1ncc(C2CCNCC2)c1-c1cccc(-c2ccccc2)c1,Potency,[1],inactive
same,Potency,[3],inactive
C/C=C(\C)C(=O)OC1C2(O)CC3=C4CC(=O)OC(c5ccoc5)C4(C)CCC3C(C)(C2=O)C(C(OC(C)=O)C(=O)OC)C1(C)C (stereo not given),Potency,[1],inactive
same,Potency,[3],3.83 µM (active)
COc1ccc(N2CCN(CCCNC(=O)Cn3c(=O)c4cccn4c4c(C)ccnc43)CC2)cc1,Potency,[5],inactive
same,Potency,[2],inactive
same,Potency,[3],inactive
O=C(O)c1cccc(CN2C(=O)/C(=C(\c3ccccc3)c3ccc(Cl)cc3)c3ccccc32)c1,Potency,[6],15.1 µM (active)
C[C@@H]1O[C@@H](O[C@H]2[C@H](OC(=O)[C@]34CCC(C)(C)C[C@H]3C3=CCC5[C@@]6(C)C[C@@H](O)[C@@H](O[C@@H]7O[C@H](CO)[C@@H](O)[C@H](O)[C@H]7O)[C@@](C)(CO)C6[C@H](O)C[C@@]5(C)[C@]3(C)CC4)OC[C@H](O)[C@@H]2O)[C@H](O)[C@H](O[C@@H]2OC[C@](O)(CO)[C@H]2O)[C@H]1O[C@@H]1OC[C@@H](O)[C@H](O[C@H]2O[C@H](C)[C@@H](O)[C@H](O)[C@@H]2O)[C@H]1O (stereo not given in full),"activity change, negative = viability loss",[2],-25.2% [at 9.23 µM]
Cc1ccccc1NC(=O)Nc1ccc(CN2C(=O)N([C@@H](CC(C)C)C(=O)N[C@@H](CC(=O)O)c3ccccc3)C(=O)C2(C)C)cc1,Potency,[5],inactive
same,Potency,[2],inactive
same,Potency,[3],inactive
C[C@H]1[C@H](C)CC[C@]2(C(=O)OC3OC(CO)C(O)C(O)C3O)CC[C@]3(C(=O)O)C(=CCC4[C@@]5(C)CC[C@H](O[C@@H]6O[C@@H](C)[C@H](OC7OC(CO)C(O)C(O)C7O)[C@@H](O)[C@H]6O)C(C)(C)C5CC[C@]43C)[C@H]12 (stereo not given in full),Potency,[1],inactive
same,"activity change, negative = viability loss",[2],-7.55% [at 9.23 µM]
same,"activity change, negative = cell killing",[3],-2.86% [at 9.23 µM]
C[C@]1(C2CCCC2)Cc2cc(OCC(=O)O)c(Cl)c(Cl)c2C1=O,Potency,[1],inactive
same,Potency,[2],inactive
same,Potency,[3],inactive
CC(C)CC(=O)O[C@@H]1O[C@H](CO)[C@@H](O[C@H]2O[C@H](C)[C@@H](N[C@H]3C=C(CO)[C@@H](O[C@H]4O[C@H](CO)[C@@H](O[C@H]5O[C@H](CO)[C@@H](O[C@H]6O[C@H](CO)[C@@H](O)[C@H](O)[C@H]6O)[C@H](O)[C@H]5O)[C@H](O)[C@H]4O)[C@H](O)[C@H]3O)[C@H](O)[C@H]2O)[C@H](O)[C@H]1O,"activity change, negative = viability loss",[2],3.07% [at 9.23 µM]
CC1(C)CC2C3=CCC4[C@@]5(C)CC[C@H](OC6OCC(O)C(OC7OC(CO)C(O)C(O)C7O)C6O)C(C)(C)C5CC[C@@]4(C)[C@]3(C)C[C@H](O)[C@@]2(CO)[C@H](OC(=O)c2ccccc2)C1 (stereo not given in full),"activity change, negative = viability loss",[2],-12.4% [at 9.23 µM]
C=C1CCC2C(C)(C)CC(O)CC2(C)C1CCC(C)CCOC(=O)CCC(=O)O (stereo not given),Potency,[2],inactive
C/C=C/C=C/C1=C2C(=O)C3(C)C4C(C(=O)CC(O)/C=C/C)=C(O1)C1(C)C2C2(C)OC1(O)C4(C)OC23O (stereo not given),Potency,[1],inactive
same,Potency,[3],7.96 µM (active)
COc1cc(/C=C/c2ccccc2)c(C(=O)O)c(O)c1CC=C(C)C,Potency,[2],inactive
Cc1cc(-n2c(=O)[nH]c(=O)n(C)c2=O)ccc1Oc1ccc(SC(F)(F)F)cc1,Potency,[1],inactive
same,Potency,[2],inactive
same,Potency,[3],inactive
Oc1ccc2c(-c3c(-c4ccccn4)nn4c3CCC4)ccnc2c1,Potency,[5],inactive
same,Potency,[6],inactive
C[C@@H]1O[C@@H](O[C@H]2[C@@H]3C=CO[C@@H](O[C@@H]4O[C@H](CO)[C@@H](O)[C@H](O)[C@H]4O)[C@@H]3[C@@]3(CO)O[C@@H]23)[C@H](OC(=O)/C=C/c2ccc(O)cc2)[C@H](O)[C@H]1O,Potency,[1],inactive
same,Potency,[2],inactive
same,Potency,[3],inactive
